Laboratory results reported in PubChem BioAssay (Tox21).
Inconclusive results are not listed. Active and inactive are the calls of the source. The call rests on the fitted dose curve; in most records, active means well fitted curve in the direction sought with a large enough effect in the repeat runs; inconclusive means weak or mixed curves; inactive means no such curve, though single readings can be large; an effect the other way counts as inactive or inconclusive.

Experiments:
[1] = qHTS RealTime-Glo MT Cell Viability Assay in HEK293 cells - 16 hour (AID 1224872); further: top concentration of the series differs between compounds; nearly all actives have a fitted effect of over 50% in size
In short: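 Cells + reagent dispensed (600 cells/well, HEK293) → 5 h at 37 C/5% CO2 → 23 nL compound in DMSO pinned → 40 h at 37 C → luminescence read at 0, 8, 16, 24, 32, 40 h.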

[2] = qHTS RealTime-Glo MT Cell Viability Assay in HepG2 cells - 8 hour (AID 1224873); further: nearly all actives have a fitted effect of over 55% in size
In short: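 Real-time viability: cells seeded at 600 per well together with NanoLuc and cell-permeant prosubstrate, compounds added after 5 h incubation. Luminescence tracked at 0, 8, 16, 24, 32 and 40 h of exposure.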

[3] = qHTS RealTime-Glo MT Cell Viability Assay in HEK293 cells - 40 hour (AID 1224874); conditions: RealTime-Glo luminescence; max response: hits give low values; further: nearly all actives have a fitted effect of over 50% in size
In short: (§1)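 Measured as luminescence from the same continuously cultured HEK293 wells at successive time points (0, 8, 16, 24, 32, 40 h) after compound addition. Reagent present from seeding; dosing at 5 h; incubation 37 C.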

[4] = A CellTox Green Cytotoxicity Assay to monitor cytotoxicity in HEK293 cells - 24 hour (AID 1224875); further: series mostly up to about 77 µM; nearly all actives have a fitted effect of over 45% in size
In short: (§2)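 Homogeneous no-lysis format: HEK293 cell suspension mixed with CellTox Green reagent, seeded, incubated 5 h at 37 C/5% CO2, then dosed by pintool with compound in DMSO.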

[5] = A CellTox Green Cytotoxicity Assay to monitor cytotoxicity in HepG2 cells - 16 hour (AID 1224876); further: nearly all actives have a fitted effect of over 45% in size; further: potency means the concentration at half of the fitted maximal effect
In short: (§3)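 Fluorescent DNA-binding dye, 600 HepG2 cells/well, 5 h preincubation then compound in DMSO; same plates read at 0–40 h, 37 C.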

[6] = qHTS RealTime-Glo MT Cell Viability Assay in HepG2 cells - 32 hour (AID 1224877); further: nearly all actives have a fitted effect of over 55% in size
In short: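 Real-time, nonlytic viability: 600 HepG2 cells/well mixed with NanoLuc enzyme plus prosubstrate; 5 h settle, compound (DMSO) added by pintool; luminescence monitored over 40 h at 37 C.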

[7] = A CellTox Green Cytotoxicity Assay to monitor cytotoxicity in HepG2 cells - 24 hour (AID 1224878); further: nearly all actives have a fitted effect of over 45% in size; further: potency means the concentration at half of the fitted maximal effect
In short: as §3

[8] = qHTS RealTime-Glo MT Cell Viability Assay in HEK293 cells - 0 hour (AID 1224880); further: top concentration of the series differs between compounds; nearly all actives have a fitted effect of over 45% in size
In short: as §1

[9] = A CellTox Green Cytotoxicity Assay to monitor cytotoxicity in HEK293 cells - 32 hour (AID 1224881); further: nearly all actives have a fitted effect of over 40% in size
In short: as §2

[10] = A CellTox Green Cytotoxicity Assay to monitor cytotoxicity in HepG2 cells - 40 hour (AID 1224879); further: nearly all actives have a fitted effect of over 40% in size
In short: as §3
On the % scale 0 is the no-effect control and ±100 the full control effect.

O=C(O)COC(=O)Cc1ccccc1Nc1c(Cl)cccc1Cl
inactive: Potency [1] | Potency [2] | max response [3] 5.48% | Potency [4] | Potency [5] | Potency [6] | Potency [7] | Potency [8] | Potency [9]

O=C(O)Cn1c(C(=O)Nc2nc(-c3ccccc3Cl)cs2)cc2ccccc21
inactive: Potency [1] | Potency [2] | max response [3] -2.19% | Potency [4] | Potency [5] | Potency [6] | Potency [7] | Potency [10] | Potency [9]

CC(O)C1CCCCC1 (stereo unspecified)
inactive: Potency [1] | Potency [2] | max response [3] 3.26% | Potency [4] | Potency [5] | Potency [6] | Potency [7] | Potency [10] | Potency [9]

CC(C(=O)O)c1ccc(-c2ccccc2)c(F)c1 (stereo unspecified)
inactive: Potency [1] | Potency [2] | max response [3] -0.192% | Potency [4] | Potency [6] | Potency [8] | Potency [9]
active: Potency [5] 49 µM | Potency [7] 54.9 µM

CCCCCOC(=O)COc1cc(N2C(=O)C3=C(CCCC3)C2=O)c(F)cc1Cl
inactive: Potency [1] | Potency [2] | max response [3] 4.37% | Potency [4] | Potency [5] | Potency [6] | Potency [7] | Potency [10] | Potency [9]

CCCCCCOC(=O)CCC
inactive: Potency [1] | Potency [2] | max response [3] 6.13% | Potency [4] | Potency [5] | Potency [6] | Potency [7] | Potency [8] | Potency [9]

CC(=O)/C=C/C1C(C)=CCCC1(C)C (stereo unspecified)
inactive: Potency [1] | Potency [2] | max response [3] 0% | Potency [4] | Potency [5] | Potency [6] | Potency [7] | Potency [10] | Potency [8] | Potency [9]

CCCCCCCCC(CO)CCCCCC (stereo unspecified)
inactive: Potency [1] | Potency [2] | max response [3] 1.58% | Potency [4] | Potency [5] | Potency [6] | Potency [7] | Potency [10] | Potency [9]

CNS(=O)(=O)Cc1ccc2[nH]cc(CCN(C)C)c2c1
inactive: Potency [1] | Potency [2] | max response [3] 2.61% | Potency [4] | Potency [5] | Potency [6] | Potency [7] | Potency [10] | Potency [9]

NC[C@H]1O[C@H](O[C@H]2[C@H](O)[C@@H](O[C@H]3O[C@H](CO)[C@@H](O)[C@H](N)[C@H]3O)[C@H](N)C[C@@H]2N)[C@H](O)[C@@H](O)[C@@H]1O
inactive: activity change, negative = cytotoxicity [1] 8.96% [at 6.97 µM] | viability change, negative = cytotoxic [2] 5.97% [at 6.97 µM] | max response [3] 12.1% | activity change [4] 8.95% [at 6.97 µM, hits give high values] | cytotoxicity increase [5] 10.8% [at 6.97 µM] | activity change, negative = cytotoxic [6] -15.9% [at 6.97 µM] | cytotoxicity [7] 10.9% [at 6.97 µM] | cytotoxicity increase [10] 9.32% [at 6.97 µM] | activity change, negative = cytotoxicity [8] 12.9% [at 6.97 µM] | cytotoxicity increase [9] 10.5% [at 6.97 µM]

CC(=O)N(CC(=O)N(C)C)c1ccccc1
inactive: Potency [1] | Potency [2] | max response [3] 1.18% | Potency [4] | Potency [5] | Potency [6] | Potency [7] | Potency [8] | Potency [9]

NCCCN(CCO)CCO
inactive: Potency [1] | Potency [2] | max response [3] -7.84% | Potency [4] | Potency [5] | Potency [6] | Potency [7] | Potency [10] | Potency [9]

CCCCCCCCCCCCCCC1CO1 (stereo unspecified)
inactive: Potency [1] | Potency [2] | max response [3] 0.82% | Potency [4] | Potency [5] | Potency [6] | Potency [7] | Potency [8] | Potency [9]

C1CCC2OC2C1 (stereo unspecified)
inactive: Potency [1] | Potency [2] | max response [3] 4.85% | Potency [4] | Potency [5] | Potency [6] | Potency [7] | Potency [8] | Potency [9]

Cc1ccccc1N=Nc1ccc(N=Nc2c(O)ccc3ccccc23)c(C)c1
inactive: Potency [1] | Potency [2] | max response [3] 1.3% | Potency [4] | Potency [5] | Potency [6] | Potency [7] | Potency [8] | Potency [9]

CC(=O)O[C@H]1C[C@@H]2CC[C@@H]3[C@H](CC[C@@]4(C)[C@H]3C[C@H]([N+]3(C)CCCCC3)[C@@H]4OC(C)=O)[C@@]2(C)C[C@@H]1N1CCCCC1
inactive: Potency [1] | Potency [2] | max response [3] 3.64% | Potency [4] | Potency [5] | Potency [6] | Potency [7] | Potency [8] | Potency [9]

OCC1CC2CC1C1CCC(CO)C21 (stereo unspecified)
inactive: Potency [1] | Potency [2] | max response [3] -17.3% | Potency [4] | Potency [6] | Potency [7] | Potency [10] | Potency [8] | Potency [9]

ClC(Cl)(Cl)c1ccc(C(Cl)(Cl)Cl)cc1
inactive: Potency [1] | Potency [2] | max response [3] -9.34% | Potency [4] | Potency [6] | Potency [7] | Potency [10] | Potency [8]

CN1CCN(C2=Nc3ccccc3Sc3ccc(Cl)cc32)CC1
inactive: Potency [1] | Potency [2] | max response [3] -9.09% | Potency [4] | Potency [5] | Potency [7] | Potency [8] | Potency [9]

CCCCCCCCCCCCC(=O)O
inactive: Potency [1] | Potency [2] | max response [3] 0.0822% | Potency [4] | Potency [5] | Potency [7] | Potency [10] | Potency [8] | Potency [9]

NC(=S)N/N=C/c1cccnc1
inactive: Potency [1] | Potency [2] | max response [3] 6.57% | Potency [4] | Potency [5] | Potency [6] | Potency [7] | Potency [9]

CCCCC(CC)(CO)CO
inactive: Potency [1] | Potency [2] | max response [3] -0.853% | Potency [4] | Potency [5] | Potency [7] | Potency [8] | Potency [9]
